Records with an inconclusive call do not appear. Where a call stands in place of a potency, no number is given. Active and inactive are the calls of the source. Calls follow the shape of the dose curve; as a rule, active = well fitted cell-killing curve with a large enough effect; inconclusive = small, poorly fitted or top-dose-only effect; inactive = flat fitted curve, though single readings scatter.
Assay: Cell Viability - LYMP2-018 (AID 985);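 also: compound exposure lasted 24 hr at 37 °C; nearly all actives have a fitted effect of over 50% in size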
Settings: LYMP2-018 lymphoblastoid cells, viability (qHTS); series mostly up to 92.2 µM
From the text: NIH Chemical Genomics Center [NCGC]
NIH Molecular Libraries Screening Centers Network [MLSCN]
National Institutes of Environmental Health Sciences [NIEHS]
National Toxicology Program [NTP]
We have developed a 1536-well cell-based assay for quantitative high throughput screening (qHTS) against a number of cell lines to determine in vitro cytotoxicity of small molecules. This particular assay uses a human lymphoblastoid cell line (LYMP2-018) purchased from Coriell Institute for Medical Research.
NCGC Assay Protocol Summary:
The CellTiter-Glo luminescent cell viability assay (Promega) is a homogeneous method to measure the number of viable cells in culture. The end point readout of this assay is based on quantitation of intracellular ATP, an indicator of metabolic activity, using the luciferase reaction. Luciferase catalyzes the oxidation of beetle Luciferin to oxyluciferin and light in the presence of ATP. The luminescent signal is proportional to amount of ATP present.
Using the CellTiter-Glo luminescent cell viability assay, the amount of cellular ATP was measured in the lymphoblastoid cell line with complete culture medium following compound treatment for 24 hours. The assay was performed in opaque white Kalypsys 1536-well plates. In the screen, tetraoctylammonium bromide was used as positive control. Library compounds were measured for their ability to cause acute toxicity in the cell line, as reflected by a decrease in intracellular ATP levels, in a concentration-dependent manner. […] AC50 values were determined from concentration-response data modeled with the standard Hill equation.
qHTS protocol for CellTiter Glo lymphoblastoid cellular assay
[Step] [Parameter] [Value] [Description]
1. Reagent; 5 uL; 2500 lymphoblastoid cells/well
2. Time; 5 hr; 37 C incubation
4. Controls; 23 nL; Tetraoctylammonium bromide 6.4pM to 92 uM
5. Time; 24 hr; 37 C incubation
6. Reagent; 5 uL; CellTiter Glo reagent
7. Time; 30 min; Room Temperature
8. Detection; Luminescence; Viewlux plate reader
Keywords: cell viability, cytotoxicity, lymphoblastoid cell line, luminescence, NTPHTS, NTPHTS_NCGC, NIEHS, DSSTox, MLSMR, MLSCN, NIH Roadmap, qHTS, NCGC
Potency is read from the fitted curve at half-maximal effect.

SMILES | Potency
OCc1c[nH]c2ccccc12 | inactive
Cc1ccc(O)cc1 | inactive
CC(C)(c1ccc(O)cc1)c1ccc(O)cc1 | inactive
O=C(c1ccccc1)c1ccccc1 | inactive
Brc1ccccc1-c1ccccc1 | inactive
Cc1cc(C(C)(C)C)c(O)c(C(C)(C)C)c1 | inactive
COc1cc(C=O)ccc1O | inactive
Nc1c2ccccc2nc2ccccc12 | 12.6 µM (active)
CCCCCCCCCCCCCCCC[n+]1ccccc1 | 12.6 µM (active)
c1ccc2occc2c1 | inactive
CCCCC(CC)COC(=O)c1ccccc1C(=O)O (centres undefined) | inactive
Oc1ccccc1 | inactive
CCCC(=O)c1cc(O)c(O)cc1O | inactive
O=C(NO)c1ccccc1 | inactive
Nc1cccc2c(N)cccc12 | inactive
O=C(Oc1ccccc1)c1ccccc1O | inactive
C1=CC2C3C=CC(C3)C2C1 (centres undefined) | inactive
CC(C)C(C)(C)C(C)(C)C(C)(C)S | inactive
Nc1ccc(O)cc1 | 39.8 µM (active)

— PubChem BioAssay (NCATS)
